Hits are enriched below; roughly 3.9% of the tested compounds scored in any of these assays.
H9c2 protect: myocardial damage modulation in H9c2 cells; AID 588492; protection from H2O2 cell death, % at 20 µM; 360,000 tested, 0.63% active; H9c2 cardiomyocytes, H2O2 injury protection, ATPLite, 2 h;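 active = compounds giving at least 50% protection of heart cells from peroxide-induced death in the single-dose screen, raw or plate-pattern-corrected value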;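 also: 0% = DMSO wells with peroxide and 100% = DMSO wells without peroxide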
NTR1 agonist: agonists of human neurotensin receptor NTR1. P30989. NTR1-U2OS beta-arrestin-GFP spot imaging, agonist mode. activation, % at 20 µM. 330,000 tested, 0.17% active;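 active = activation at or above 40% of the spot to cytoplasm intensity ratio, with at least 20 cells analyzed; inconclusive = wells under 20 cells, flagged as cytotoxic or low count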;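 also: 0% = DMSO without peptide and 100% = 100 nM NTR1 peptide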
Target sequence (P30989 whole entry, looked up): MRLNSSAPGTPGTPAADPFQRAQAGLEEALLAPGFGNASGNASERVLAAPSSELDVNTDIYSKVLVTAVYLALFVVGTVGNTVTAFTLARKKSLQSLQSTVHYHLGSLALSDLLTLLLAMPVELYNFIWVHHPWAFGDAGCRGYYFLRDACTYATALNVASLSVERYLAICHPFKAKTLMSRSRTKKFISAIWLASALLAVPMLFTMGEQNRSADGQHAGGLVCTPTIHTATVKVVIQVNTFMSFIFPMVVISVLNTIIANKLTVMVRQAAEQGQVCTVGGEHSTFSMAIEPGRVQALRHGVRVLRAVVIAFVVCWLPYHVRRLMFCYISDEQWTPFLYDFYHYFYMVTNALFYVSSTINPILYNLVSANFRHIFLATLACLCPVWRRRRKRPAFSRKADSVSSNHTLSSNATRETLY
ALR H2O2 inh: human ALR oxidase inhibition via reduced H2O2. P55789. purified ALR, DTT oxidation, H2O2 HRP-luminol luminescence. inhibition, % (test concentration not listed). 290,000 tested, 3.8% active;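 active = mean replicate inhibition above about 79%, with every replicate also reaching it, limit read from the data; inconclusive = only one of the two criteria met; inactive = mean below limit and not every replicate reaching it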
SUMO HTRF inh: inhibitors of human SUMOylation (UBC9); HTRF SUMOylation assay, SAE1/SAE2 + UBC9, in vitro; inhibition, % at 35 µM; 290,000 tested, 0.36% active; AID 2006; in the data active = inhibition above about 50%, passing the limit was not always enough; inconclusive = no clear call, values can overlap the other calls
Target sequence (P63279 whole entry, looked up): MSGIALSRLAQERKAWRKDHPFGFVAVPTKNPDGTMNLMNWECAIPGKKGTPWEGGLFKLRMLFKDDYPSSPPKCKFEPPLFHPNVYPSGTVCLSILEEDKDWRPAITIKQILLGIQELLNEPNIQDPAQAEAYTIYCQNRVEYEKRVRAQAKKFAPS
* hit, by the source's call; ? = inconclusive; / = no result shown.

SMILES	H9c2 protect	NTR1 agonist	ALR H2O2 inh	SUMO HTRF inh
COc1ccc(C(C#N)=C2C=CC(=NO)C=C2)cc1	6	3	96*	26
CCC(=NCc1ccccc1)c1c(C(F)(F)F)[nH]n(-c2nc3ccccc3s2)c1=O	-8	8	52	-12
Cc1cc(C)n(-c2nnc(C)n2/N=C/c2ccco2)n1	-1	-1	-3	9
Cc1ccc(-c2nc(CS(=O)CC(=O)NCc3ccc(F)cc3)c(C)o2)cc1 (configuration not stated)	0	-1	99*	10
CCOC(=O)N1CCC(N2C(=O)c3ccccc3C2Nc2ccccc2)CC1 (configuration not stated)	2	-2	/	-1
S=C1Nc2ccccc2CS1	6	/	/	/
COc1cc(NS(=O)(=O)c2ccc(NC(=O)COc3cccc(C)c3)cc2)nc(OC)n1	-1	2	98*	8
O=C(Cn1cccc1C(=O)c1ccccc1)NCCc1ccc(Cl)cc1	-1	0	-2	/
CCCCCCOC(=O)C[N+](C)(C)CCOC1CC2CCC1(C)C2(C)C (configuration not stated)	4	40*	/	13
O=C(CCl)NC(=O)NC12CC3CC(CC(C3)C1)C2	-6	/	86*	-1
CCC1Oc2ccccc2N(CC(=O)NCCCN2CCC(C)CC2)C1=O (configuration not stated)	-9	0	-6	-5
N#CC1=C(N)Oc2n[nH]c(-c3cccs3)c2C1c1ccco1 (configuration not stated)	2	-1	75*	29
C=CCn1c(N)c(C(=O)OCC)sc1=S	5	2	99*	0
Cc1cc(N2CCN(c3ccccc3)CC2)n2ncnc2n1	-2	0	98*	9
Cc1ccc(C(=O)c2coc3c2C(=O)C(=O)c2ccccc2-3)cc1	-21	5	16	29
COc1cccc(CNC(=O)CCCCCNC(=O)N2CCn3c2nc2ccccc23)c1	2	0	-3	-1
O=C(Cn1cnc([N+](=O)[O-])n1)c1ccccc1	-3	0	-52	3
O=C(CN1C(=O)CCC1=O)Nc1nc(-c2nc3ccccc3s2)cs1	12	-1	95*	20
COc1cc(C(=O)Sc2ccc(C)cc2)cc(OC)c1OC	14	8	54	6
Cc1ccccc1S(=O)(=O)N(C)C[C@@H]1OCc2cn(nn2)CCCC(=O)N([C@H](C)CO)C[C@H]1C	-4	/	/	/
O=C(N/N=C/c1ccccn1)c1cccc([N+](=O)[O-])c1	61*	3	-1	4
CCN1CCN(CC(=O)N2N=C(c3cccs3)CC2c2ccc(C)cc2)C(=O)C1=O (configuration not stated)	2	-1	2	-3
CN(CCCS(=O)(=O)[O-])c1ccc(/C=C/c2ccc3ccccc3[n+]2C)cc1	-11	0	16	-18
Cc1ccc(-c2cc(N)n(-c3ccc(C)cc3)n2)cc1	-20	-4	-1	-17
O=c1[nH]c(CSc2nnc(-c3cccnc3)n2C2CCCCC2)nc2ccccc12	89*	4	39	12
SMILES	H9c2 protect	NTR1 agonist	ALR H2O2 inh	SUMO HTRF inh
O=C(CSc1nnc(CNC(=O)c2cccs2)o1)Nc1cccc(F)c1	-1	0	99*	-1
Cc1cc(C)nc(NNC(=O)c2ccccc2O)n1	3	0	95*	4
Cc1ccc(CNC(=O)CCNC(=O)N2CCn3c2nc2ccccc23)cc1	0	2	94*	-9
Cc1cc(NS(=O)(=O)c2ccc(NC(=O)c3ccc(Cl)nc3)cc2)nc(C)n1	10	/	/	/
CC1CC2=C(C(=O)O1)C(C)Nc1ccccc1N2 (configuration not stated)	-4	-2	/	-3
COc1cc2c(cc1NC(=S)NC(=O)/C=C/c1ccco1)oc1ccccc12	-4	3	7	52*
CC(C)(C)CC(C)(C)NC(=O)CSCC(=O)Nc1ccc2ccccc2c1	-20	30	99*	-45
CCN(CC)CCCNC(=O)c1cc2c(-c3ccc(Cl)cc3)nn(C)c2s1	-1	7	94*	31
COc1ccc(OCCOCC(O)CN2CCOCC2)cc1 (configuration not stated)	-1	0	-3	11
Cc1ccc(-c2csc(NC(=O)CSc3nc(C)cc(=O)[nH]3)n2)cc1	/	6	99*	19
CCO[C@H]1OC(C(=O)N2CCOCC2)=C[C@@H](c2ccccc2)[C@@H]1CCCO	6	-5	1	8
CCOC(=O)c1c(C)c(C(=O)NCc2cccs2)c(C)n1C	9	0	-3	-12
CCOC(=O)Cc1cc(=O)n2[nH]c(-c3ccc(Cl)cc3)cc2n1	-10	0	-12	4
CCC(CO)n1c(SCc2cc(=O)oc3cc(C)ccc23)nc2ccccc2c1=O (configuration not stated)	7	3	99*	16
CC(C)c1nc2n[nH]c(N)c2c2c1CSC(C)(C)C2	-4	0	98*	19
Cc1cc(C(=O)COC(=O)c2ccc(Br)o2)c(C)n1C	-13	-1	/	9
COC(=O)c1ccc(CSc2nnc(CNC(=O)c3cccs3)o2)o1	6	3	/	13
O=C1SC(SCc2ccccc2Cl)=N/C1=C\c1ccc(C(=O)O)cc1	5	3	101*	-5
C=CCn1c(SCC(=O)c2ccc(O)c(O)c2)nnc1-c1cccc(OC)c1	54*	0	99*	/
Cc1ccc(O)c(C2=NCCNC(C(F)(F)F)=C2)c1	-2	0	91*	9
CCOC(=O)c1sc(NC(=O)c2ccc(CC)s2)nc1C	-4	1	-17	29
COc1ccc2nc3ccccc3nc2c1N	27	1	99*	93
COc1cc(/C=N/n2nnnc2N)ccc1O	3	2	99*	6
CN(C)S(=O)(=O)c1ccc(N2C(=O)CC2(/C=C/c2ccccc2)C(=O)NC2CCCC2)cc1 (configuration not stated)	-3	1	1	10
COc1ccc(C(=O)N=c2nc3ccccn3s2)cc1	-23	0	3	6
SMILES	H9c2 protect	NTR1 agonist	ALR H2O2 inh	SUMO HTRF inh
Cc1sc2nc(SCc3ccc(C(=O)O)cc3)n(Cc3ccco3)c(=O)c2c1C	2	2	12	26
COCCn1c(N)c(C(=O)Nc2sc3c(c2C(=O)OC)CCCC3)c2nc3ccccc3nc21	9	15	-3	23
COc1cccc2cc(-c3nc(-c4cccs4)cs3)c(=O)oc12	87*	0	-4	24
Cc1ccc(-c2nc(SCC(=O)NCCN3C(=O)CSC3=O)[nH]c2-c2ccc(C)cc2)cc1	/	5	88*	6
CC(C)CN1C(=O)/C(=C/c2ccco2)NC1=S	6	1	9	15
Cc1cccc(Cn2cc(SCC(=O)Nc3nccs3)c3ccccc32)c1	-1	3	38	-10
Cc1ccc(S(=O)(=O)N(C)C)cc1NC(=O)COC(=O)Cc1n[nH]c(=O)c2ccccc12	75*	0	0	0
N#Cc1c(NC(=O)c2cnccn2)sc2c1CCCC2	5	0	98*	17
Nn1c(Cc2ccc(F)cc2)n[nH]c1=S	4	-1	60	-13

Compound activity from PubChem.
